Source: PubChem
Pf Dd2 inh – Plasmodium falciparum Dd2 growth inhibition. P. falciparum Dd2 growth, SYBR Green, 72 h. Potency, µM (series often up to 28.9 µM), without a hit: top-dose activity, negative = inhibition, actives largely listed as inhibitors. 120,000 tested, 4.3% active. AID 1347417; active = well fitted inhibition curve with a large enough effect;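 note: plate controls were DMSO vehicle for no effect and reference drug for full effect; nearly all actives have a fitted effect of over 65% in size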
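Readout: SYBR Green fluorescence, 485 nm excitation, 535 nm emission, after ~16 h lysis at 37C. Before that, Dd2-infected red cells (2.5% hematocrit) grew 72 h with compound, 29 uM top final concentration.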
* = called active by the depositor; i = inactive; [ ] = another dose, or the depositor's remark. This excerpt belongs to a sample that is enriched for hits. Potency is the fitted concentration of half-maximal effect.

SMILES	Pf Dd2 inh
CCC(c1cccs1)N1C(=O)[C@H]2CN(Cc3cccnc3)C[C@H]2C1=O (some centres not stated)	86.9%
COc1ccc(NC(=O)c2c(C)oc3ccc(O)c(CN4CCCCCC4)c23)cc1Cl	0.355µM*
O=C1[C@@H]2C[C@@H](CN2C(=O)C2CC2)Oc2ccccc2N1Cc1ccccc1	i
CN(Cc1ccco1)C(=O)c1cccc2c1CCN2C(=O)Nc1ccccc1	i
CCCN(C(=O)c1cc2c(=O)[nH]c3ccc(C)cc3c2s1)c1ccc(CC)cc1	-13.8%
CN1C(=O)c2ccccc2Sc2ccc(NC(=O)N3CCN(c4cccc(Cl)c4)CC3)cc21	12.6µM*
CCCCc1cc(C[C@@H]2C[C@H](NC(=O)C(C)(C)C)C2(C)C)no1	i
CC(=O)Nc1ccc(NC(=O)c2ccc3c(c2)N(Cc2cccc(Cl)c2)C(=O)c2ccccc2S3(=O)=O)cc1	-24.8%
CC(=O)NC1(C)CCN(Cc2cnc(-c3cccc(C(F)(F)F)c3)s2)CC1	i
O=C1NCc2ccccc2CC12CCCCN2Cc1cccc(O)c1 (configuration not stated)	-20.2%
Cc1cc(Cn2cc3c4c(cccc42)[C@H](CC(C)C)N[C@H](C(=O)O)C3)no1	i
CCCC(=O)N1CC2(CCCN2CC2CC2)Cc2ccccc21 (configuration not stated)	8.91µM*
COCc1cc(C[C@@H]2C[C@H](NC3CCN(C(C)=O)CC3)C2(C)C)no1	-15.6%[44.1 µM]
O=C(COc1ccc(Cl)cc1)Nc1cccc(-c2nnc3n2CCCC3)c1	3.16µM*
COc1cccc(-c2cc3c(ccn3C)c(C(=O)NCc3c(C)cc(C)[nH]c3=O)n2)c1	10µM*
Cc1oc(-c2ccc(Cl)cc2)nc1CN1CCC(C(=O)NCCCN2CCN(c3cccc(Cl)c3)CC2)CC1	-23.6%
Cc1ccc(NC(=O)c2nc(S(=O)(=O)Cc3ccc(F)cc3)ncc2Cl)cc1C	42.9%[5.79 µM]
CS(=O)(=O)N1CCC(OC2CCN(C(=O)Nc3cccc(Cl)c3)CC2)CC1	i
O=C(NC[C@H]1O[C@@H](CO)[C@@H](O)[C@H]1N1CCN(c2ccccn2)CC1)c1ccco1	-17.3%
O=C(NCc1nnc2c(-c3nc(C4CC4)no3)cccn12)c1c[nH]c2ccccc12	-8.3%
COc1cccc(CN2CCC3(C2)NC(=O)c2ccccc2O3)c1 (configuration not stated)	12.6µM*
Cc1oc(-c2cccc(Cl)c2)nc1CN1CCC(C(=O)NCCCN2CCN(c3ccc(F)cc3)CC2)CC1	5.62µM*
O=C(NC[C@H]1OC[C@@H](NC2CCOCC2)[C@@H]1O)N1CCOCC1	14.5%[44.1 µM]
Cc1nc(C(=O)N2CCOc3c(O)cc(-c4cccc(Cl)c4)cc3C2)c(C)o1	-18.8%
CN(Cc1ccccc1)C(=O)[C@@H]1Cc2nc[nH]c2CN1C	-20.8%[44.1 µM]
SMILES	Pf Dd2 inh
CO[C@H]1[C@H](NC(=O)Cc2ccc(C)cc2)c2ccccc2C12CCNCC2	-11.8%
COc1ccc(-c2noc([C@@H]3CCCN3C(=O)c3cccc(C)c3)n2)cc1	-6.5%
CCC(c1cccnc1)N(C)C(=O)c1cc(COc2ccccc2)[nH]n1 (configuration not stated)	4.8%
O=c1cc(C2CC(NC3CCC4(CCNCC4)CC3)C2)nc(C2CC2)[nH]1 (configuration not stated)	2.3%
O=C(NC1CCCCC1)c1cc(Nc2ccccc2)nc2ccccc12	1.7%
COc1ccc(CNC(=O)c2cc3c(-c4ccc(Cl)cc4)nn(C)c3s2)cc1	-16.4%
Cn1ccc(NC(=O)C2(C)CCc3cnc(NCc4ccccc4)nc32)n1 (configuration not stated)	-19.0%[44.1 µM]
COC1CN(c2cccc(F)c2)C12CCN(C(=O)c1ccnn1C)CC2 (configuration not stated)	15.1%
COc1ccc(-n2nc(C)c([C@@H]3C=C[C@@H](NCc4ccc(N(C)C)cc4)C3)c2C)cc1	1.58µM*
O=C(NCCCN1CCCC1=O)C1CN(S(=O)(=O)c2ccccc2)CC12CCCCC2 (configuration not stated)	33.8%
COc1cccc(CN2CCCN(Cc3ccncc3)C(c3ccccc3)CC(=O)NCC2)c1 (configuration not stated)	1.41µM*
CC1CCCCN1CCCNC(=O)Cn1ncc2c3ccccc3n(C)c2c1=O (configuration not stated)	i
O=C(NCc1ccccc1)C1=NO[C@@H]2CN(Cc3ccc(O)c(Cl)c3)C[C@H]12	-26.1%[44.1 µM]
COc1ccc(CNC(=O)C[C@@H]2c3nc(NC(=O)c4cccs4)sc3C[C@@H]3[C@](C)(CO)[C@H](O)CC[C@]32C)cc1	3.98µM*
